Measurements taken from PubChem BioAssay (NCI).
The panel holds about 83,000 compounds, 20% with a hit somewhere; the sample as a whole holds those more often.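 Step 1: grow cells in 96-well plates. Step 2: add test compound at a single concentration. Step 3: incubate 48 h. Step 4: record percent growth.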 A number with no mark means an inactive call. Activity calls are given as the source filed them. The calls were made as follows: active = growth percent below 10; inactive = the rest.

system: SF-295 CNS; assay: NCI-60 one-dose screen, 48 h (100 = growth as untreated, 0 = no growth, -100 = all killed); conditions: 10 µM unless noted

`O=C(c1ccccc1)c1ccc2nc(-c3ccc(F)cc3)[nH]c2c1` was tested. Which growth did it give?
The growth was 97.1%.

Which growth does the source give for `CC1(C)CC[C@]2(C(=O)O)CC[C@]3(C)C(=CCC4[C@@]5(C)C[C@@H](O)[C@@H]6OC(c7ccc(F)cc7)OC[C@@]6(C)C5CC[C@]43C)C2C1` (some centres undefined) here?
Its growth is 32.7%.

`N/C(=N\c1nc2ccccc2s1)NC(=O)Nc1ccc(Cl)cc1Cl` was tested. Which growth did it give?
Its growth is -98.5% (active).

`CCCCSc1nc(Nc2ccc(S(N)(=O)=O)cc2)c(C#N)c(-c2cc(OC)c(OC)c(OC)c2)n1` was tested. Which growth did it give?
Its growth is 24.2%.

`O=C(COc1ccc2c(c1)CCCC(=O)N2)NCc1ccccc1` was tested. Which growth did it give?
The growth was 90.8%.

For `Nc1nc(-c2ccccc2)c(N=Nc2ccc([N+](=O)[O-])cc2Cl)s1`, which growth is on record?
Its growth is 92.1%.

For `CC1(C)CC[C@]2(C(=O)O)CC[C@]3(C)C(=CCC4[C@@]5(C)C[C@@H](O)[C@@H]6OC(c7cccc(Br)c7)OC[C@@]6(C)C5CC[C@]43C)C2C1` (some centres undefined), which growth is on record?
Its growth is 33%.

How did the growth turn out when `C#CCOc1ccc(/C=N/Nc2nc(-c3cc4cc(OC)ccc4oc3=O)cs2)cc1OC` was run?
The growth was 41.2%.

Which growth does the source give for `N#Cc1c(NCc2ccccc2)n[nH]c1Nc1ccccc1` here?
The growth was 49.5%.

`COc1cc2oc(-c3cccc(C(=O)Nc4ccc(Cl)cc4)c3)cc(=O)c2c(OCC(=O)N[C@@H](Cc2ccccc2)C(=O)O)c1OC` was tested. Which growth did it give?
The growth was 111%.

With `Cn1cc(-c2cc3nc(-c4c[nH]c5ccc(Cl)cc45)cc(N)n3n2)c2ccccc21` as the molecule, how does the growth read?
The growth was -82.9% (active).

`C#C[C@]1(O)CC[C@H]2[C@@H]3CC=C4c5sc(-c6ccc([N+](=O)[O-])cc6)nc5CC[C@]4(C)[C@H]3CC[C@@]21C` was tested. Which growth did it give?
Its growth is -41.3% (active).

How did the growth turn out when `O=C(CSc1nc2ccccc2c(=O)[nH]1)NCCN1CCCCC1` was run?
The growth was 103%.

For `C#CCOc1cc(N(CC)CC)ccc1C(C(=O)NC(C)(C)C)N(C(=O)C1CCc2cc(F)ccc2O1)c1ccc(F)c(Cl)c1` (centres undefined), which growth is on record?
Its growth is 72.8%.

`O=c1oc2ccccc2cc1-c1csc(N2N=C(c3ccccc3)CC2c2ccc(N3CCOCC3)cc2)n1` (centres undefined) was tested. Which growth did it give?
The growth was 105%.

For `Cn1cc(-c2cc(N)n3nc(-c4cn(C)c5ncccc45)cc3n2)c2cccnc21`, which growth is on record?
Its growth is 62.6%.

How did the growth turn out when `COc1ccc(-c2ccnc(SCc3cc4cc(OC)ccc4[nH]c3=O)n2)cc1` was run?
Its growth is 17.5%.

For `CCOc1ccc(-c2c(C#N)c(-c3ccc(Cl)cc3)nc3n[nH]c(-c4ccc(Cl)cc4)c23)cc1OC`, which growth is on record?
The growth was 75.7%.

With `CN(C)c1ccnc(NCCCSC(c2ccccc2)(c2ccccc2)c2ccccc2)c1` as the molecule, how does the growth read?
The growth was 17%.

How did the growth turn out when `O=C(Cn1c(/C=C/c2ccccc2)nc2ccccc2c1=O)Nc1ccccc1` was run?
Its growth is 70.7%.

With `O=C(O)c1cccc(-c2ccc(/C=N/NC(=O)c3[nH]c4ccc(Br)cc4c3-c3ccccc3)s2)c1` as the molecule, how does the growth read?
The growth was 15.6%.

For `C#CCOc1cc(N(CC)CC)ccc1C(C(=O)NC(C)(C)C)N(C(=O)C1CCc2cc(F)ccc2O1)c1cc(C)cc(C)c1` (centres undefined), which growth is on record?
The growth was 33.5%.

How did the growth turn out when `COc1cc2c(c(OC)c1OC)C(=O)CC(c1cccc(NC(=O)c3cc(NC(=O)[C@@H](N)CO)ccc3C)c1)O2` (some centres undefined) was run?
Its growth is 101%.

With `C#CCOc1ccc(/C=N/Nc2nc(-c3ccc(F)cc3)cs2)cc1OC` as the molecule, how does the growth read?
Its growth is 79.2%.

Which growth does the source give for `Cc1cc2c(cc1Cl)C(=O)/C(=C/c1ccc(F)cc1)O2` here?
Its growth is 98.9%.

How did the growth turn out when `Cn1cc(-c2cc3nc(-c4cn(C)c5ncccc45)cc(N)n3n2)c2cc(Cl)ccc21` was run?
Its growth is -81.5% (active).

Which growth does the source give for `COc1ccc2[nH]cc(-c3cc(N)n4nc(-c5cn(C)c6ccccc56)cc4n3)c2c1` here?
Its growth is -81% (active).

For `COc1ccc(Cc2nn(CC(=O)N/N=C/c3ccc(F)cc3)c(=O)c3c(C)noc23)cc1`, which growth is on record?
The growth was -19.3% (active).

For `Cc1ccc(NCC(=O)Cn2cc(COc3ccc(C=Nc4cnc5ccccc5c4)cc3)nn2)cc1`, which growth is on record?
Its growth is 107%.

`Cc1cccc(NC(=O)CN2CCN(c3ncnc4c3cnn4-c3ccccc3)CC2)c1` was tested. Which growth did it give?
The growth was 117%.

Which growth does the source give for `Cn1cc(-c2nc(N)nnc2-c2c[nH]c3ccc(F)cc23)c2cc(Br)cnc21` here?
The growth was 9.21% (active).

Which growth does the source give for `COc1ccc2[nH]cc(-c3nnc(N)nc3-c3cn(C)c4ncc(Br)cc34)c2c1` here?
Its growth is 83.1%.

For `COc1ccc(NC(=O)[C@H](C)N)cc1C(=O)Nc1cccc(C2CC(=O)c3c(cc(OC)c(OC)c3OC)O2)c1` (some centres undefined), which growth is on record?
The growth was 119%.

How did the growth turn out when `CC1(C)CC[C@]2(C(=O)O)CC[C@]3(C)C(=CCC4[C@@]5(C)C[C@@H](O)[C@@H]6OC(c7ccco7)OC[C@@]6(C)C5CC[C@]43C)C2C1` (some centres undefined) was run?
The growth was 24.5%.
